Measurements reported in PubChem BioAssay (NCATS).
Several values for one entry are separate records, joined by “and”; a condition that tells them apart may be missing. Identical values can stand only once. Inconclusive results are not listed. Activity calls are given as the source filed them. Unless noted, calls come from the whole dose curve; as a rule, active = well fitted curve in the direction sought with a large enough effect; inconclusive = small, poorly fitted or top-dose-only effect, or another doubt; inactive = no such curve, though single readings can be large; an effect the other way counts as inactive or inconclusive.

Key:
[1] = qHTS for compounds that reverse cellular toxicity of Amyloid beta (A-beta) peptide in yeast: LOPAC Validation Assay (AID 720559);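 note: plate controls were DMSO for no effect and equimolar ferric chloride plus clioquinol rescue for full effect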
Method in brief: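 Yeast expressing toxic A-beta grown with pinned compounds at 30 C for 48 hr. Growth measured as absorbance at 600 nm; data normalized to DMSO and to an equimolar FeCl3/clioquinol mixture as positive control.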

[2] = qHTS for Activators of Parkin Expression: LOPAC Validation Assay (NLuc Reporter) (AID 720572;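 note: 0% = DMSO and 100% = positive control compound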)
Method in brief: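 Parkin promoter-driven FLuc/NLuc neuronal reporter cells; 24 h plating, 7-pt dose response, 24 h at 37 C/5% CO2; FLuc then NanoLuc reagent, 10 min each, luminescence; DMSO/positive control normalized.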

[3] = qHTS for Activators of Parkin Expression: LOPAC Validation Assay (FLuc Reporter) (AID 720573;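 note: 0% = DMSO and 100% = positive control compounds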)
Method in brief: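 Neuronal cell line stably expressing FLuc/NLuc coincidence reporter under the Parkin promoter, 1,500 cells/well, dosed 24 h after seeding in 7-point series for 24 h at 37 C. FLuc luminescence read; normalized to DMSO and positive control (100%).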

[4] = target: T1, Hexokinase-4 (Homo sapiens) + Glucokinase regulatory protein (Homo sapiens) (UniProt P35557+Q14397); assay: qHTS assay for inhibitors of recombinant human GCK-GKRP interaction: Diaphorase-coupled assay (AID 743205); note: potency is the fitted concentration of half-maximal effect
T1 sequence (P35557 whole entry, looked up): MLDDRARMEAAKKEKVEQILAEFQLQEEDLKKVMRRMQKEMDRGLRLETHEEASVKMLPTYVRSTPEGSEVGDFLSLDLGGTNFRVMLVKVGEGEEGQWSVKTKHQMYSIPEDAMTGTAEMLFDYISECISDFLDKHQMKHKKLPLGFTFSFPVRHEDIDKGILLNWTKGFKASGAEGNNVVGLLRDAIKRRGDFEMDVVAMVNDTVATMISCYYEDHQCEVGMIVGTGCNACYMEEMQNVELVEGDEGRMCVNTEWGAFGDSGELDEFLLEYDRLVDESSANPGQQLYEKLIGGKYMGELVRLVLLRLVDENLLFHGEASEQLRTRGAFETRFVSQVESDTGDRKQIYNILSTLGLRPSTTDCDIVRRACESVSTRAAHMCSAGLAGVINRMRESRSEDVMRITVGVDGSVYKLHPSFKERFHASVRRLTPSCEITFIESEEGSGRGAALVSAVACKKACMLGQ
T1 sequence (Q14397 whole entry, looked up): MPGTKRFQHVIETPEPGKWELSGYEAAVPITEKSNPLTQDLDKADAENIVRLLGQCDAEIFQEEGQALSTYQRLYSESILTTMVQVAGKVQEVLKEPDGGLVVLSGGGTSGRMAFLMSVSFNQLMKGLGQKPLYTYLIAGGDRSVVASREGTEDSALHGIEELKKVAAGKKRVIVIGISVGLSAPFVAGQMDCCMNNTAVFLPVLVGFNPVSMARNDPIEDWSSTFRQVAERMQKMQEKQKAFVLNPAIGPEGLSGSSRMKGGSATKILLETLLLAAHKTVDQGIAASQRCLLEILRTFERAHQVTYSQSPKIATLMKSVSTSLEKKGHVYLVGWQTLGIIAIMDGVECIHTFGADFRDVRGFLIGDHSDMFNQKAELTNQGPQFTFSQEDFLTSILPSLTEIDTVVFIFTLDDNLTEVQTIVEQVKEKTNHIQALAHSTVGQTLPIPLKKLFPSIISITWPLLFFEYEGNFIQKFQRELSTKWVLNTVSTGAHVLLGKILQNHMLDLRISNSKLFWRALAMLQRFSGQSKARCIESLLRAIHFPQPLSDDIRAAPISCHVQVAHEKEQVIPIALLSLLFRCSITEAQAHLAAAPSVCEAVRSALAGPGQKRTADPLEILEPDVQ
Method in brief: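 Compounds pre-incubated 20 min with substrate, then 10 nM GST-GCK with 10 nM FLAG-GKRP added. GCK activity coupled via G6PDH and diaphorase to resorufin (5 mM glucose, 0.4 mM ATP, 0.15 mM NADP+, pH 7.6), read kinetically over 30 minutes at Ex 525/Em 590 nm.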

[5] = target: T1, Hexokinase-4 (Homo sapiens) + Glucokinase regulatory protein (Homo sapiens); assay: qHTS assay for inhibitors of recombinant human GCK-GKRP interaction: ADP-Glo assay (AID 743206); note: potency is the fitted concentration of half-maximal effect
Method in brief: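 GST-GCK and FLAG-GKRP (15 nM each in the dispensed mix, with 2 uM S6P) react with 0.4 mM ATP and 5 mM glucose (final) in Hepes pH 7.6 for 60 min at room temperature. ADP is measured by ADP-Glo luminescence.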

[6] = target: T1, Hexokinase-4 (Homo sapiens) + Glucokinase regulatory protein (Homo sapiens); assay: qHTS assay for inhibitors of recombinant human GCK-GKRP interaction: HTRF assay (AID 743207); note: potency is the fitted concentration of half-maximal effect
Method in brief: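 HTRF binding of 5 nM GST-GCK and 5 nM FLAG-GKRP with 2 uM S6P in pH 7.1 Hepes buffer (MgCl2, KCl, DTT, Tween 20, BSA). Anti-FLAG XL665 and anti-GST donor added, 60 min at room temperature; 665/615 nm read, normalized to with- and without-GCK controls.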

[7] = qHTS Assay for Identifying Gametocytocidal Compounds (AID 743244);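 note: % is set by controls: 0 for no effect and ±100 for the full control effect; actives lower the fluorescent signal which means gametocytes are killed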; settings: P. falciparum 3D7 stage III-V gametocytes, alamarBlue, 72 h; max response: stronger effect = lower value
Method in brief: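 Using 20,000 stage III–V 3D7 gametocytes per well, compounds were incubated 72 h under 37 °C/5% CO2. Viability was then assessed by 24 h alamarBlue reduction, measured fluorometrically at 525/598 nm.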

[8] = target: Arylsulfatase A (Homo sapiens) (UniProt P15289); assay: qHTS screen for enhancers of Arylsulfatase A (ASA1): LOPAC Validation Assay (AID 720538)
Sequence of Arylsulfatase A (Homo sapiens) (P15289 whole entry, looked up): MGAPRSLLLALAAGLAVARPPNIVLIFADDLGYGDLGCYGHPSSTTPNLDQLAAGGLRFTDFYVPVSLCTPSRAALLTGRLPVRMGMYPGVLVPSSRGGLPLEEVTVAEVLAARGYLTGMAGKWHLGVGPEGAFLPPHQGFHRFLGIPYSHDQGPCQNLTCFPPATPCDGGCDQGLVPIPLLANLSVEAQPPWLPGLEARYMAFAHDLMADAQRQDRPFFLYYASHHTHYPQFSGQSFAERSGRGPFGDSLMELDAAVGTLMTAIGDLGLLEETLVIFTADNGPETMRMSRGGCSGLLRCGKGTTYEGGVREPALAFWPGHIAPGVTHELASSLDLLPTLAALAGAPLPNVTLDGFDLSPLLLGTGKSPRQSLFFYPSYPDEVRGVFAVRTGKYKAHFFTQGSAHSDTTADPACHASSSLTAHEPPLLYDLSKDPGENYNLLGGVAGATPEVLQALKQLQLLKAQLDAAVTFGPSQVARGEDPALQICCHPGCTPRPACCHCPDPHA
Method in brief: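 SV40-transformed fibroblasts from an MLD patient (ASA-I179S) were treated with compound for 48 h at 37 C. They were then lysed with 0.5 mM pNCS substrate (final) for 14 h at room temperature and stopped with NaOH; signal read by fluorescence (Ex 525/Em 598 nm), with increase denoting enhanced activity.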

[9] = qHTS for small molecule inhibitors of Yes1 kinase: Counter Assay (AID 686950);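 note: no kinase present so only ADP-Glo detection of a fixed ADP amount is tested; luminescence from ADP-Glo reporting ADP in a fixed ATP and ADP mixture; 0% = DMSO wells with ATP plus ADP and -100% = ATP-only wells without ADP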
Method in brief: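 Luminescence read-out from ADP-Glo quantifies a fixed ADP amount (0.02 mM ADP with 0.08 mM ATP) after 60 min at room temperature; signal is normalized between DMSO wells with ATP/ADP and with 0.1 mM ATP alone.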

[10] = qHTS profiling for inhibitors of Plasmodium falciparum (3D7) proliferation (AID 743322; call rule not given here;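 note: infected erythrocytes exposed to compound for 72 h before lysis; 100% = DMSO vehicle wells and 0% = 0.29 µM artemisinin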); settings: P. falciparum 3D7 proliferation, at 28.7 µM (top of the series)
Method in brief: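 Erythrocytes infected with P. falciparum (0.3% parasitemia, 2.5% hematocrit) incubated with compounds 72 h at 37 C, 5% CO2. Lysis with saponin/Triton buffer containing SYBR Green I, overnight at room temperature in the dark; DNA fluorescence (485/535 nm) normalised to 0.29 uM artemisinin and DMSO.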

[11] = qHTS profiling for inhibitors of Plasmodium falciparum (DD2) proliferation (AID 743323; call rule not given here); settings: at 28.7 µM (top of the series), lower = more inhibition
Method in brief: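 SYBR Green fluorescence (ex 485, em 535 nm) of lysed cultures gives parasite DNA content; wells normalized to artemisinin (0.29 uM) and DMSO controls. Infected red cells: 0.3% parasitemia, 2.5% hematocrit, 72 h, 37 C.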

[12] = qHTS profiling for inhibitors of Plasmodium falciparum (HB3) proliferation (AID 743324); settings: Plasmodium falciparum HB3 blood-stage proliferation; at 28.7 µM (top of the series);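 note: 100% = DMSO vehicle wells and 0% = artemisinin-treated control wells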
Method in brief: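 P. falciparum HB3 grown in erythrocytes (0.3% parasitemia, 2.5% hematocrit final) with compound for 72 h at 37 C, 5% CO2. Parasite DNA detected by SYBR Green after saponin/triton lysis overnight; normalized to 0.29 uM artemisinin and DMSO.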

[13] = target: Tyrosine-protein kinase Yes (Homo sapiens) (UniProt P07947); assay: qHTS for small molecule inhibitors of Yes1 kinase: Primary Screen (AID 686947);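 note: plate controls were DMSO with enzyme for no effect and no-enzyme DMSO wells for full effect; nearly all actives have a fitted effect of over 60% in size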
Sequence of Tyrosine-protein kinase Yes (Homo sapiens) (P07947 whole entry, looked up): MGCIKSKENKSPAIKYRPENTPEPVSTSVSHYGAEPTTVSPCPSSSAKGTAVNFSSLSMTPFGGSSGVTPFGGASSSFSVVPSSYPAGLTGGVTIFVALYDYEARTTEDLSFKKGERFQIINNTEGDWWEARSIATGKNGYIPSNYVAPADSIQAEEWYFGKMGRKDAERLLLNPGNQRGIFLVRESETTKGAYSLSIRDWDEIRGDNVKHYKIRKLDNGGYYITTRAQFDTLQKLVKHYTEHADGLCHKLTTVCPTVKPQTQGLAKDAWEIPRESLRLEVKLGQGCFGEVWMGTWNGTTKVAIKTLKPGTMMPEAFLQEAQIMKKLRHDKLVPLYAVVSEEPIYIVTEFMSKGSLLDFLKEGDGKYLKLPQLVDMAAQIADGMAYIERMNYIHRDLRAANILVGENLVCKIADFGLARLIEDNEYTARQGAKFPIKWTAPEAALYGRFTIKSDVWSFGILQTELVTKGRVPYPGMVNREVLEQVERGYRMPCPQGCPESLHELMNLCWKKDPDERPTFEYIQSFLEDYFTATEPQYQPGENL
Method in brief: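 Yes1 (4 nM) preincubated 20 min with compound, then 60 min room-temperature reaction with 0.1 mM ATP and 0.3 mg/mL poly(E4Y) in pH 7.5 Tris, 10 mM MgCl2. ADP measured by ADP-Glo luminescence, normalised to enzyme/no-enzyme controls.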

CN1C2CCC1CC(OC(=O)C(CO)c1ccccc1)C2 (stereo not given)
inactive: outcome [1] | outcome [2] | Potency [3] | Potency [4] | Potency [5] | Potency [6]

CCN1CCCC1CNC(=O)c1cc(S(=O)(=O)CC)c(N)cc1OC (stereo not given)
inactive: outcome [1] | outcome [2] | Potency [3] | Potency [4] | Potency [5] | Potency [6] | max response [7] -5.68% and 24.9%

O=C1N(c2ccccc2)c2ccccc2C1(Cc1ccncc1)Cc1ccncc1
inactive: Potency [8] | outcome [1] | outcome [2] | Potency [3] | Potency [4] | Potency [5] | Potency [6] | max response [7] -4.76% and 23.2%

COc1ccccc1N1CCN(CC(O)COc2cccc3ccccc23)CC1 (stereo not given)
inactive: Potency [8] | outcome [1] | outcome [2] | Potency [3] | Potency [4] | Potency [5] | Potency [6] | max response [7] 7.63% and 7.03%

NC12CC3CC(CC(C3)C1)C2
inactive: Potency [8] | outcome [1] | outcome [2] | Potency [3] | Potency [4] | Potency [5] | Potency [6] | max response [7] -8.46%

Cc1cnc(C(=O)NCCc2ccc(S(=O)(=O)NC(=O)NC3CCCCC3)cc2)cn1
inactive: Potency [8] | outcome [1] | outcome [2] | Potency [3] | Potency [4] | Potency [5] | Potency [6] | max response [7] 32.6% and 12.5%

NCCc1cnc[nH]1
inactive: Potency [8] | outcome [1] | outcome [2] | Potency [3] | Potency [4] | Potency [5] | Potency [6] | max response [7] 8.45% and 33%

CC[C@@]1(O)C(=O)OCc2c1cc1n(c2=O)Cc2cc3c(CN(C)C)c(O)ccc3nc2-1
11.5%: remaining parasite growth % (stronger effect = lower value) [10]
inactive: outcome [9] | max response [7] 27.1% and 13.5%
12.8%: activity, percent of control [11]

NC(=O)NO
inactive: Potency [8] | outcome [1] | outcome [2] | Potency [3] | Potency [4] | Potency [5] | Potency [6] | max response [7] -4.54% and 19.4%

OCCN(CCO)c1nc(N2CCCCC2)c2nc(N(CCO)CCO)nc(N3CCCCC3)c2n1
inactive: Potency [8] | outcome [1] | max response [7] 7.4%

CN(C)CCCN1c2ccccc2CCc2ccc(Cl)cc21
inactive: outcome [1] | outcome [2] | Potency [3] | Potency [4] | Potency [5] | Potency [6]

Clc1ccc2nsnc2c1NC1=NCCN1
inactive: outcome [1] | outcome [2] | Potency [3] | Potency [4] | Potency [5] | Potency [6] | max response [7] 11.7% and 4.37%

CC1COc2c(N3CCN(C)CC3)c(F)cc3c(=O)c(C(=O)O)cn1c23 (stereo not given)
inactive: Potency [8] | outcome [1] | outcome [2] | Potency [3] | Potency [4] | Potency [5] | Potency [6] | max response [7] 18.2% and 27.4%

CS(=O)(=O)CCNCc1ccc(-c2ccc3ncnc(Nc4ccc(OCc5cccc(F)c5)c(Cl)c4)c3c2)o1
1.42%: remaining proliferation (% of control), lower = more inhibition [12]
12.2%: activity, percent of control [11]
inactive: outcome [9] | max response [7] -3.58% and 12%
0.561%: remaining parasite growth % (stronger effect = lower value) [10]

OCCN1CCN(CCCN2c3ccccc3Sc3ccc(C(F)(F)F)cc32)CC1
inactive: outcome [1] | outcome [2] | Potency [3] | Potency [4] | Potency [5] | Potency [6]

CCc1cccc2c3c([nH]c12)C(CC)(CC(=O)O)OCC3 (stereo not given)
inactive: Potency [8] | outcome [1] | outcome [2] | Potency [3] | Potency [4] | Potency [5] | Potency [6] | max response [7] 10.8% and -5.14%

CN1CCC(=C2c3ccccc3CC(=O)c3sccc32)CC1
inactive: outcome [1] | outcome [2] | Potency [3] | Potency [4] | Potency [5] | Potency [6]

CN(C)C(=O)C(CCN1CCC(O)(c2ccc(Cl)cc2)CC1)(c1ccccc1)c1ccccc1
inactive: outcome [1] | outcome [2] | Potency [3]

CN(C)C(=N)N=C(N)N
102%: remaining proliferation (% of control), lower = more inhibition [12]
125%: activity, percent of control [11]
inactive: Potency [13] | outcome [9] | max response [7] 1.21% and -1.21%
104%: remaining parasite growth % (stronger effect = lower value) [10]

CNCCCC12CCC(c3ccccc31)c1ccccc12
inactive: outcome [1] | outcome [2] | Potency [3] | Potency [4] | Potency [5] | Potency [6]

COc1nc(C)nc(Cl)c1NC1=NCCN1
inactive: Potency [8] | outcome [1] | outcome [2] | Potency [3] | Potency [4] | Potency [5] | Potency [6] | max response [7] 0.253% and 33%

CC1(CN2CCC(n3c(=O)[nH]c4ccccc43)CC2)OCc2ccccc2-n2cccc21 (stereo not given)
17.6%: activity, percent of control [11]
inactive: Potency [13] | outcome [9] | max response [7] -18.7% and -2.64%
0.0183%: remaining proliferation (% of control), lower = more inhibition [12]
21.2%: remaining parasite growth % (stronger effect = lower value) [10]

Cc1ccc(C(=O)Nc2ccc(S(=O)(=O)O)c3cc(S(=O)(=O)O)cc(S(=O)(=O)O)c23)cc1NC(=O)c1cccc(NC(=O)Nc2cccc(C(=O)Nc3cc(C(=O)Nc4ccc(S(=O)(=O)O)c5cc(S(=O)(=O)O)cc(S(=O)(=O)O)c45)ccc3C)c2)c1
inactive: Potency [8] | outcome [1] | outcome [2] | Potency [3] | max response [7] 35.1% and 2.76%
active: Potency [4] 28.2 µM | Potency [5] 5.62 µM | Potency [6] 17.8 µM

O=c1c(O)c(-c2ccc(O)c(O)c2)oc2cc(O)cc(O)c12
inactive: outcome [9] | outcome [1] | Potency [4] | Potency [5] | Potency [6]
26.9% and 12.7%: remaining parasite growth % (stronger effect = lower value) [10]
8.52% and 5.2%: activity, percent of control [11]
1.74% and 5.43%: remaining proliferation (% of control), lower = more inhibition [12]

CCCCc1oc2ccccc2c1C(=O)c1cc(I)c(OCCN(CC)CC)c(I)c1
inactive: outcome [1] | outcome [2] | Potency [3] | Potency [4] | Potency [5] | Potency [6]
